Rows were chosen to be rich in hits. Some 19% of all compounds tested hit in one or more screens of this group.
MCF10A rereplic – DNA re-replication induction in MCF 10a cells. MCF 10A DNA re-replication, Hoechst nuclear intensity, 48 h. Potency, µM (top dose mostly 46.1 µM), hits mostly activators. 2.9% of 350,000 active; note: nearly all actives have a fitted effect of over 50% in size
BCR signal inh – inhibitors of chronic active B-cell receptor signaling; ABC-DLBCL IkBa-CBG/CBR reporter, luminescence ratio, 4 h; Potency, µM (series often up to 46.1 µM), hits mostly inhibitors; 0.05% of 340,000 active; active = well fitted inhibition curve with a large enough effect in the signal ratio, with a control signal flat, not every such curve was filed as active; inconclusive = small, poorly fitted or top-dose-only effect, or effect the other way, or a change in a side signal; the % refers to the signal ratio
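TMD8 human ABC-DLBCL cells with doxycycline-inducible IκBα–green luciferase fusion and unfused red luciferase, in 0.5% FBS medium; compounds up to 46 uM, 4 h at 37C. Green/red luminescence ratio, filter-overlap corrected, fitted to concentration-response curves.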
DT40 TDP1 no CPT – qHTS for Inhibitors of human tyrosyl-DNA phosphodiesterase 1 (TDP1): qHTS in cells in absence of CPT. DT40 Tdp1-/- hTDP1 cells, no CPT, ATP luminescence, 48 h. Potency, µM (series often up to 46.2 µM), actives largely listed as inhibitors. 15% of 420,000 active; note: nearly all actives have a fitted effect of over 55% in size
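Growth kinetics read by CellTiter-Glo luminescence after ≥48 hr at 37 °C. Cells: DT40 Tdp1-/- stably carrying human TDP1, 400 per well, compound exposure in the absence of CPT (DMSO vehicle).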
IL-1B inflam inh – inflammasome signaling inhibition, IL-1 beta readout; THP-1 LPS/ATP IL-1B secretion, AlphaLISA, 16 h; active compounds read low; activity change, % at 57.5 µM; 4.7% of 360,000 active; in the data active = activity change below about -50%; inconclusive = mostly about -30% to -49%
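THP-1 cells pretreated 1 hr with compounds (up to 57.5 uM final), then stimulated with LPS (250 ng/mL final) plus ATP (1.25 mM final); secreted IL-1B measured by AlphaLISA after 16 hr, decreased signal indicating inhibition.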
SW480 rereplic – DNA re-replication induction in SW480 cells | SW480 DNA re-replication, Hoechst DNA content imaging, 48 h | Potency, µM (highest dose often 46.1 µM), hits mostly activators | 1.8% of 340,000 active; note: nearly all actives have a fitted effect of over 55% in size
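First, 250 cells per well were seeded. Next, compound or vehicle (23 nL) was pinned in, plates sat 48 hr at 37 C. Finally Hoechst was added for 40 min before fluorescence scanning.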
DT40 TDP1 CPT – growth inhibition of DT40 Tdp1-/-;hTDP1 cells with camptothecin (screen for TDP1 inhibitors). chicken DT40 Tdp1-/-;hTDP1 cells + 20 nM CPT, ATP luminescence, 48 h. Potency, µM (doses to about 46.2 µM), actives largely listed as inhibitors. AID 686979. 12% of 420,000 active; note: nearly all actives have a fitted effect of over 55% in size
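Chicken DT40 Tdp1-/- cells complemented with human TDP1, 400 cells/well, exposed to compounds plus 20 nM camptothecin for at least 48 h at 37 C; viability read as ATP content by CellTiter-Glo luminescence.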
Of the large screens only hits and unclear results are named; the others gave an inactive call. Unless noted, calls come from the whole dose curve; as a rule, active = well fitted curve in the direction sought with a large enough effect; inconclusive = small, poorly fitted or top-dose-only effect, or another doubt; inactive = no such curve, though single readings can be large; an effect the other way counts as inactive or inconclusive.

Cc1cccc(NC(=O)C2CCN(C(=O)N3CCOc4ccccc43)CC2)c1C	DT40 TDP1 no CPT inconclusive, IL-1B inflam inh inconclusive, DT40 TDP1 CPT inconclusive
Cc1noc(C)c1-c1ccc(C(=O)NCC(C)C)c2occc12	DT40 TDP1 no CPT inconclusive, DT40 TDP1 CPT inconclusive (no result: MCF10A rereplic, BCR signal inh, SW480 rereplic)
COc1ccc(C(=O)NCC(c2ccc(N(C)C)cc2)N2CCc3ccccc32)cc1OC (configuration not stated)	DT40 TDP1 no CPT 6.5µM, DT40 TDP1 CPT 5.2µM (no result: MCF10A rereplic, BCR signal inh, IL-1B inflam inh, SW480 rereplic)
Cc1cccc(N(CC(=O)NC(C)C)C(=O)CCC(=O)Nc2nccs2)c1	none
CCCN(CCC)S(=O)(=O)c1ccc(NC(=O)Cc2cccs2)cc1	BCR signal inh inconclusive
COc1ccc(CN2CC[C@H]3C=CC[C@@H](C(=O)Nc4nccs4)[C@H]3C2=O)cc1OC	none (no result: MCF10A rereplic, BCR signal inh, IL-1B inflam inh, SW480 rereplic)
CC1=[N+](CC(=O)c2ccccc2)CCn2cccc21	BCR signal inh inconclusive, DT40 TDP1 no CPT inconclusive
O=S(=O)(Nc1cccc2cccnc12)c1ccc(S(=O)(=O)N2CCCC2)cc1	MCF10A rereplic inconclusive, BCR signal inh inconclusive, DT40 TDP1 no CPT 13µM, IL-1B inflam inh -71, SW480 rereplic 2.9µM, DT40 TDP1 CPT 16µM
O=C(C1CCC1)N1CCc2cc(S(=O)(=O)NCCN3CCN(c4ccccc4F)CC3)ccc21	MCF10A rereplic inconclusive, DT40 TDP1 no CPT 23µM, DT40 TDP1 CPT inconclusive
COc1ccc(CN(C)C[C@H]2Oc3c(NC(=O)Nc4ccccc4)cccc3C(=O)N([C@H](C)CO)C[C@@H]2C)cc1	MCF10A rereplic inconclusive, DT40 TDP1 no CPT 29.1µM, DT40 TDP1 CPT 16.4µM
C=C(C)CSc1nc2sc3c(c2c(=O)n1-c1ccc(C)cc1)CCN(C)C3	DT40 TDP1 no CPT 12µM, DT40 TDP1 CPT 18µM
COc1ccc(OC)c(NC(=O)CCCc2ccccc2)c1	none
Cc1cccc(C)c1OCc1nnc(SCC(=O)Nc2nccs2)n1-c1ccccc1	MCF10A rereplic inconclusive, DT40 TDP1 no CPT 5.8µM, DT40 TDP1 CPT inconclusive (no result: BCR signal inh)
COc1ccc(CN2CCN(Cc3ccc(C)cc3)CC2)c(OC)c1	MCF10A rereplic inconclusive, BCR signal inh inconclusive, DT40 TDP1 no CPT inconclusive
Cc1ccc(SC2=C(Sc3ccc(C)cc3)C(=O)c3ccccc3C2=O)cc1	MCF10A rereplic 3.26µM, BCR signal inh inconclusive, DT40 TDP1 no CPT 1.03µM, IL-1B inflam inh -73.8, SW480 rereplic 8.2µM, DT40 TDP1 CPT 0.92µM
CN1C[C@@H]2C(c3ccc(C(F)(F)F)cc3)C3(c4ccccc4)CC2(C3)[C@H]1c1ccccc1 (some centres not stated)	DT40 TDP1 no CPT 16µM, DT40 TDP1 CPT inconclusive
Cc1cc(NC(=O)CSc2nc(-c3ccc(F)cc3)cs2)no1	none
CCc1ccc([C@@H]2C[C@H]3[C@@H](CN2S(=O)(=O)c2ccc(C)cc2)C(=O)C[C@@H](c2ccc(Cl)cc2)N3S(=O)(=O)c2ccc(C)cc2)cc1	none (no result: MCF10A rereplic, BCR signal inh, SW480 rereplic)
COc1ccc(OC)c2sc(N(CCCN(C)C)C(=O)CCS(=O)(=O)c3ccccc3)nc12	MCF10A rereplic 5.8µM, BCR signal inh inconclusive, DT40 TDP1 no CPT 0.65µM, IL-1B inflam inh -107, SW480 rereplic inconclusive, DT40 TDP1 CPT 1.5µM
Cc1ccccc1N1CC(C(=O)Nc2ccc(S(=O)(=O)N3CCCCC3)cc2)CC1=O (configuration not stated)	DT40 TDP1 no CPT 16.4µM, DT40 TDP1 CPT inconclusive
O=C(c1ccc(CNS(=O)(=O)c2cccc(Cl)c2)cc1)N1CCCC1	none
COc1ccc(-c2nn3c(-c4cc(-c5ccccc5)n[nH]4)nnc3s2)cc1	DT40 TDP1 no CPT 2.82µM, DT40 TDP1 CPT 3.55µM (no result: MCF10A rereplic, BCR signal inh, IL-1B inflam inh, SW480 rereplic)
Cn1c(SCc2ccc(Cl)cc2)nnc1-c1ccc2nonc2c1	DT40 TDP1 no CPT inconclusive
CCN1CCN(CCCNC(=O)c2cc3c(s2)-c2c(C)cccc2OC3)CC1	DT40 TDP1 no CPT 5.8µM, DT40 TDP1 CPT 4.61µM (no result: MCF10A rereplic, BCR signal inh, IL-1B inflam inh, SW480 rereplic)
COc1cc(OC)c(C=NNC(=S)NC23CC4CC(CC(C4)C2)C3)c(OC)c1	MCF10A rereplic inconclusive, DT40 TDP1 no CPT 6.5µM, SW480 rereplic inconclusive, DT40 TDP1 CPT 6.5µM (no result: BCR signal inh)
Cc1ccc(Cl)cc1NC(=O)C(=O)NCC(c1cccnc1)N1CCc2ccccc21 (configuration not stated)	DT40 TDP1 no CPT 13µM, DT40 TDP1 CPT 13µM (no result: MCF10A rereplic, BCR signal inh, IL-1B inflam inh, SW480 rereplic)
C=C1C(O)[C@@H]2O[C@]3(CC[C@H](/C=C/C(C)[C@@H]4CC(C)=CC5(O[C@H](C[C@@](C)(O)CO)CCC5O)O4)O3)CC[C@H]2O[C@@H]1C(O)CC(C)[C@H]1OC2(CCCCO2)CCC1C (some centres not stated)	BCR signal inh inconclusive, DT40 TDP1 no CPT 3.3µM, IL-1B inflam inh -100, SW480 rereplic inconclusive, DT40 TDP1 CPT 1.5µM
